Reference: article PMC4552634, “A New Set of Chemical Starting Points with Plasmodium falciparum Transmission-Blocking Potential for Antimalarial Drug Discovery” (PLoS ONE, 2015)
Screen size: about 13,000 compounds; about 3,200 (25%) showed an effect of 50% or more. This is one part of the list.

System: P. falciparum stage V gametocytes
Parameters: BacTiter-Glo ATP luminescence viability of purified stage V gametocytes in 384-well plates, per cent inhibition versus DMSO
Conditions: 48 h, 5 µM; inhibitor

**Q.** `CCCCCOc1ccc(N2C(N)=NC(N)=NC2(C)C)cc1` [TCMDC-137711] was tested. Which “% Inhibition” value did it give?
**A.** Its value is 13.1%.

**Q.** Which “% Inhibition” value does the source give for `O=C(C=Cc1ccc(Cl)c(Cl)c1)NCCCCCN1CCC(CCCNC(=O)c2ccc3c(c2)OCO3)CC1` [TCMDC-139574] here?
**A.** The value was 21.18%.

**Q.** `COC(=O)c1ccc(CC(C)NCC(O)c2ccccc2Cl)cc1` (stereo not drawn) [TCMDC-131422] was tested. Which “% Inhibition” value did it give?
**A.** Its value is 7.207%.

**Q.** For `O=C(Cc1cccs1)NCC(c1ccccc1Cl)c1c[nH]c2ccccc12` (stereo not drawn) [TCMDC-125062], which “% Inhibition” value is on record?
**A.** The value was 59.09%.

**Q.** With `N#Cc1ccc(CN2CCC(Oc3ccc(NC(=O)c4ccco4)cc3Cl)C2)cc1` (stereo not drawn) [TCMDC-133963] as the compound, how does the “% Inhibition” value read?
**A.** The value was 28.15%.

**Q.** For `CC(C)(C)c1cc(C(=O)N2CCN(c3ncccc3C(F)(F)F)CC2)n(Cc2ccccc2)n1` [TCMDC-134142], which “% Inhibition” value is on record?
**A.** Its value is 2.354%.

**Q.** For `Fc1ccc(N(c2nc(-c3cc(F)cc(C(F)(F)F)c3)cs2)C2CCNCC2)cc1` [TCMDC-136656], which “% Inhibition” value is on record?
**A.** The value was 103.4%.

**Q.** `CS(=O)(=O)c1cccc(-c2cnc3[nH]cc(-c4ccc(CCC(=O)O)cc4)c3c2)c1` [TCMDC-136223] was tested. Which “% Inhibition” value did it give?
**A.** Its value is 14.42%.

**Q.** `CN=C(N)c1ccc(NC(=O)C=Cc2ccc(C(=O)Nc3ccc(C(N)=NC)cc3)cc2)cc1` [TCMDC-137193] was tested. Which “% Inhibition” value did it give?
**A.** The value was 77.71%.

**Q.** How did the “% Inhibition” value turn out when `Cc1cccc2c(N=NC(=S)N(C)C)c(O)[nH]c12` [TCMDC-137626] was run?
**A.** Its value is -58.93%.

**Q.** With `CC(C)CC(=O)N(Cc1ccc(-c2ccc(CNC3Cc4ccccc4C3)cc2)cc1)C1CCNCC1` [TCMDC-141449] as the compound, how does the “% Inhibition” value read?
**A.** Its value is 118.6%.

**Q.** How did the “% Inhibition” value turn out when `CC1(C)N=C(N)N=C(N)N1OCCCc1ccc(Cl)cc1Cl` [TCMDC-131692] was run?
**A.** Its value is 4.93%.

**Q.** How did the “% Inhibition” value turn out when `Cc1ccc(NC(=S)NC2CCN(CCCCCNC(=O)/C=C/c3ccc(Cl)c(Cl)c3)CC2)cc1Cl` [TCMDC-135901] was run?
**A.** Its value is 122.2%.

**Q.** For `Cc1cc(NC(=O)c2ccc(S(=O)(=O)N(Cc3ccccc3)C(C)C)cc2)no1` [TCMDC-123547], which “% Inhibition” value is on record?
**A.** The value was -7.124%.

**Q.** Which “% Inhibition” value does the source give for `CC1(CCCCN2CCC(Oc3ccc(F)cc3F)CC2)C(=O)Nc2ccccc21` (stereo not drawn) [TCMDC-140794] here?
**A.** The value was -43.13%.

**Q.** How did the “% Inhibition” value turn out when `CN1CCCN(Cc2cccc(-c3ccc(NC(=O)c4cccc(C#N)c4)cc3)c2)CC1` [TCMDC-132673] was run?
**A.** Its value is 15.02%.

**Q.** `O=C(Nc1cccc(C2=NCCCN2)c1)Nc1cccc(C2=NCCCN2)c1` [TCMDC-137203] was tested. Which “% Inhibition” value did it give?
**A.** The value was -4.824%.

**Q.** How did the “% Inhibition” value turn out when `COc1ccc(Oc2ccc(-c3c(C)[nH]c(C)c(Cl)c3=O)cc2)cc1` [TCMDC-136134] was run?
**A.** Its value is 78.59%.

**Q.** Which “% Inhibition” value does the source give for `CN(C)CCOc1ccc(N2CCN(CCCCNC(=O)c3ccc(/C=C/c4cc(Cl)cc(Cl)c4)cc3)CC2)cc1` [TCMDC-138290] here?
**A.** The value was 45.55%.

**Q.** `CC(C)C(C)(C#N)NC(=O)CSc1nc2ccc([N+](=O)[O-])cc2s1` (stereo not drawn) [TCMDC-123610] was tested. Which “% Inhibition” value did it give?
**A.** The value was 79.56%.

**Q.** With `Cc1cccc2[nH]cc(C3CCN(CCC4CCN(C(=O)/C=C/c5ccc(Cl)c(Cl)c5)CC4)CC3)c12` [TCMDC-140124] as the compound, how does the “% Inhibition” value read?
**A.** Its value is -19.67%.

**Q.** How did the “% Inhibition” value turn out when `CC(C)c1cc(N)c2cc(NC(=O)COCC(=O)Nc3ccc4nc(C(C)C)cc(N)c4c3)ccc2n1` [TCMDC-140151] was run?
**A.** Its value is 20.51%.

**Q.** `CNC(=O)NC1=NC(C)(C)N(OCc2ccc(Cl)c(Cl)c2)C(NC(=O)NC)=N1` [TCMDC-131694] was tested. Which “% Inhibition” value did it give?
**A.** Its value is 10.36%.

**Q.** How did the “% Inhibition” value turn out when `O=C(Nc1ccc(I)cc1)N1CCc2sccc2C1CN1CCCCC1` (stereo not drawn) [TCMDC-136648] was run?
**A.** The value was -39.22%.

**Q.** `C[C@H](NC(=O)c1c(CN2CCC(NC(=O)CC(C)(C)C)CC2)c(-c2cccs2)nc2ccccc12)C1CCCCC1` [TCMDC-141792] was tested. Which “% Inhibition” value did it give?
**A.** The value was 25.58%.

**Q.** Which “% Inhibition” value does the source give for `O=C(c1ccccc1)C1CC1CN1CC=C(c2c[nH]c3ccccc23)CC1` (stereo not drawn) [TCMDC-136771] here?
**A.** The value was -5.765%.

**Q.** With `Cn1c(=O)n(C)c2cc(CNCCNc3ccnc4cc(Cl)ccc34)ccc21` [TCMDC-125236] as the compound, how does the “% Inhibition” value read?
**A.** The value was 26.13%.

**Q.** How did the “% Inhibition” value turn out when `CC(C)(C)c1ccc(CNC(=O)c2ccc(-c3nc4ccc(Cl)cc4[nH]3)cc2)cc1` [TCMDC-140442] was run?
**A.** Its value is 5.243%.

**Q.** For `O=C(N[C@H]1CCN(Cc2ccc(OCCN3CCNCC3)c(Cl)c2)C1)c1ccc(Cl)c(Cl)c1` [TCMDC-140274], which “% Inhibition” value is on record?
**A.** The value was 104.1%.

**Q.** Which “% Inhibition” value does the source give for `CCn1c(-c2nonc2N)nc2c(-c3cccc(NC(=O)Nc4ccccc4OC)c3)ncc(OCCCN)c21` [TCMDC-136190] here?
**A.** Its value is 111.9%.

**Q.** How did the “% Inhibition” value turn out when `Cc1cc(N[C@@H](CC(C)C)C(=O)NCc2cccs2)nc(NCCc2ccc(F)cc2)n1` [TCMDC-134794] was run?
**A.** The value was 46.14%.

**Q.** How did the “% Inhibition” value turn out when `Cn1nc(-c2ccc(Cl)cc2)c2cc(C(=O)NCCN3CCOCC3)sc21` [TCMDC-124416] was run?
**A.** The value was 0.2691%.

**Q.** With `Cc1[nH]c2ccc(C#N)cc2c(=O)c1Br` [TCMDC-135219] as the compound, how does the “% Inhibition” value read?
**A.** The value was 27.39%.

**Q.** With `Oc1ccccc1CN1CCCC(COC(c2ccc(F)cc2)c2ccc(F)cc2)C1` (stereo not drawn) [TCMDC-136037] as the compound, how does the “% Inhibition” value read?
**A.** The value was 28.2%.

**Q.** Which “% Inhibition” value does the source give for `O=C(NC1CCC(CN2CCC(c3c[nH]c4ccccc34)CC2)CC1)c1cc(-c2ccccc2)c(C(F)(F)F)s1` (stereo not drawn) [TCMDC-140356] here?
**A.** Its value is 23.32%.

**Q.** How did the “% Inhibition” value turn out when `CC(C)(C)NC(=O)COC(=O)c1c2c(nc3ccccc13)C(=Cc1ccc3c(c1)OCO3)CCC2` [TCMDC-125143] was run?
**A.** The value was 31.31%.
